{"source": "the supplement of paper PMC7858590", "data": [{"test_system": "human monocyte-derived macrophages (polarized)", "experiment": "cell shape (eccentricity) Z-score vs DMSO control; higher = more elongated, M2-like morphology", "conditions": "5 µM; 24 h; macrophage state: M1-polarized (IFNg + TNFa), cytokines present during treatment", "protocol": "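Primary-screen hits were rescreened on polarized hMDMs with the differentiating cytokines (IL-4 + IL-13 or IFNg + TNFa) kept in the medium during treatment with compound at 5 uM for 24 h. The eccentricity Z-score vs DMSO wells is averaged over experiments.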", "values": [{"smiles": "N#CC[C@H](C1CCCC1)n1cc(-c2ncnc3[nH]ccc23)cn1", "cell shape (Z-score)": 1.19}, {"smiles": "CO[C@H]1C[C@H](O[C@@H]2/C(C)=C/C[C@@H]3C[C@@H](C[C@]4(CC[C@H](C)[C@@H](C5CCCCC5)O4)O3)OC(=O)[C@@H]3C=C(C)/C(=N/O)[C@H]4OC/C(=C\\C=C\\[C@@H]2C)[C@]43O)O[C@@H](C)[C@@H]1O", "cell shape (Z-score)": 17.6}, {"smiles": "COc1cccc2c1C(=O)c1c(O)c3c(c(O)c1C2=O)C[C@@](O)(C(C)=O)C[C@@H]3O[C@H]1C[C@H](N)[C@H](O)[C@H](C)O1", "cell shape (Z-score)": 8.83}, {"smiles": "CC1(C)C[C@@H]1C(=O)N/C(=C\\CCCCSC[C@H](N)C(=O)O)C(=O)O", "cell shape (Z-score)": 5}, {"smiles": "CCOc1cc2ncc(C#N)c(Nc3ccc(OCc4ccccn4)c(Cl)c3)c2cc1NC(=O)/C=C/CN(C)C", "cell shape (Z-score)": 0.0624}, {"smiles": "c1cc(-c2cnn3cc(-c4ccc(OCCN5CCCCC5)cc4)cnc23)ccn1", "cell shape (Z-score)": 1.96}, {"smiles": "CCCC(=O)Nc1ncnc2c1ncn2[C@@H]1O[C@@H]2COP(=O)(O)O[C@H]2[C@H]1OC(=O)CCC", "cell shape (Z-score)": 0.117}, {"smiles": "CN1CCN(CCOc2cc(OC3CCOCC3)c3c(Nc4c(Cl)ccc5c4OCO5)ncnc3c2)CC1", "cell shape (Z-score)": 4.07}, {"smiles": "CCOC(=O)N[C@@H]1CC[C@@H]2[C@@H](C1)C[C@H]1C(=O)O[C@H](C)[C@H]1[C@H]2/C=C/c1ccc(-c2cccc(F)c2)cn1", "cell shape (Z-score)": 5.58}, {"smiles": "C[C@@]1(C(=O)Nc2ccc(F)nc2)CCCN1c1nc(Nc2cc(C3CC3)n[nH]2)c2cccn2n1", "cell shape (Z-score)": 5.79}, {"smiles": "Cn1cncc1[C@@](N)(c1ccc(Cl)cc1)c1ccc2c(c1)c(-c1cccc(Cl)c1)cc(=O)n2C", "cell shape (Z-score)": -0.763}]}]}
